Assay results taken from PubChem BioAssay.
Activity calls are given as the source filed them.

assay: FRG1 expression reporter modulators in myotubes – cell-based, C2C12 myotubes, firefly/Renilla luciferase, luminescence, FRG1 inhibition for FSHD, primary screen (AID 1084); details: FRG1 promoter luciferase, higher = more signal, called active from +8 up or from −8 down

**Q.** With `O=C1C2=CC[C@H]3C(=O)N(C4CCCCC4)C(=O)[C@H]3[C@H]2[C@H](O)[C@@H]2O[C@H]12` as the compound, how does the z-score read?
**A.** 11.5 (active)

**Q.** With `C=CCOCC1CN2[C@@H](CC[C@@H](C)[C@@H]2c2ccc(Br)cc2)C(=O)O1` (some centres not stated) as the compound, how does the z-score read?
**A.** -0.0613 (inactive)

**Q.** Which z-score does the source give for `CCOC(=O)[C@H](Cc1ccccc1)NC(=O)CCC1CC(OC(=O)NCc2ccc3c(c2)OCO3)CC2(CCCC(COC(=O)NCCOc3ccccc3)O2)O1` (some centres not stated) here?
**A.** 1.17 (inactive)

**Q.** For `CCN1C(=O)[C@H]2[C@H]3[C@H](O)[C@H](O)CC(=NO[C@@H](C)c4cc(-c5c(C)cc(C)cc5C)no4)[C@@H]3CC[C@H]2C1=O`, which z-score is on record?
**A.** 0.998 (inactive)

**Q.** With `O=C(NN=C1C[C@@H](O)[C@@H](O)[C@@H]2[C@@H]3C(=O)N(c4ccc(F)cc4F)C(=O)[C@@H]3CC[C@H]12)OCc1ccccc1` as the compound, how does the z-score read?
**A.** -0.823 (inactive)

**Q.** With `CC#CCOCCC=C1c2ccccc2[C@@H](OC)[C@@H]1C` as the compound, how does the z-score read?
**A.** 0.181 (inactive)

**Q.** For `CC(CCC(=O)OC[C@H]1O[C@H](C#Cc2ccccc2)C=C[C@@H]1Oc1ccc(C)cc1)=NO[C@H](C)c1cn([C@@H]2COC[C@H]2O)nn1`, which z-score is on record?
**A.** -1.03 (inactive)

**Q.** With `COC(=O)[C@@H]1CC[C@H](C)[C@@H](c2ccc(C)cc2)N1C(=O)c1ccc(C=NOC[C@H]2O[C@H](c3ccccc3)C=C[C@@H]2Oc2ccc(OC)cc2)cc1` as the compound, how does the z-score read?
**A.** 0.434 (inactive)

**Q.** For `CC(=O)OC[C@H]1O[C@@H](ON=C2[C@H]3CCn4c(=O)n(-c5ccccc5)c(=O)n4[C@H]3[C@H](O)[C@@H]3O[C@H]23)[C@H](OC(C)=O)[C@@H](OC(C)=O)[C@@H]1OC(C)=O`, which z-score is on record?
**A.** 0.295 (inactive)

assay: small molecules captured by biotinylated probe aFST – biochemical, small-molecule microarray, fluorescence 635/667, stem cell growth factor project, primary screen (AID 1086); details: higher = more signal;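 note: score merges 667 nm fluorescence with signal-to-noise of each printed compound spot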

**Q.** Which composite z-score does the source give for `COc1ccc(COC(=O)NN=C2C[C@@H](O)[C@@H](O)[C@@H]3[C@@H]4C(=O)N(C[C@@H]5CCCO5)C(=O)[C@@H]4CC[C@H]23)cc1` here?
**A.** 0.162

**Q.** With `CCOC(=O)[C@H](Cc1ccccc1)NC(=O)CCC1CC(OC(=O)NCCc2ccc(F)cc2)CC2(CCCC(COC(=O)NCCC(C)C)O2)O1` (some centres not stated) as the compound, how does the composite z-score read?
**A.** 0.296

**Q.** Which composite z-score does the source give for `COC(=O)CC=C[C@@H](C)[C@@H](C=NOC[C@@H](O)[C@H]1O[C@@H]2OC(C)(C)O[C@@H]2[C@H]1O)OC` here?
**A.** -0.456

**Q.** With `C[C@]12CCC3c4ccc(OCC5CO5)cc4CCC3C1CC[C@@H]2O` (some centres not stated) as the compound, how does the composite z-score read?
**A.** 0.473

**Q.** With `CCOC(=O)CCN1C(=O)[C@H]2[C@H]3[C@H](O)[C@H](O)CC(=NO[C@@H]4O[C@H](CO)[C@@H](O)[C@H](O)[C@H]4O)[C@@H]3CC[C@H]2C1=O` as the compound, how does the composite z-score read?
**A.** 0.675

**Q.** With `CC(CCN1CCCCc2nc(C)c(C)cc21)=NO[C@H](C)c1cn([C@@H]2COC[C@H]2O)nn1` as the compound, how does the composite z-score read?
**A.** 0.462

**Q.** With `COc1ccc(COC(=O)NN=C2C[C@@H](O)[C@@H](O)[C@@H]3[C@@H]4C(=O)N(c5cccc(Oc6ccccc6)c5)C(=O)[C@@H]4CC[C@H]23)cc1` as the compound, how does the composite z-score read?
**A.** 0.85

**Q.** With `CC=CC1=C(CO)[C@H](O)[C@H]2O[C@H]2[C@@H]1O` as the compound, how does the composite z-score read?
**A.** 0.133

**Q.** With `CC1(C)O[C@H]2OC([C@H](O)CON3C(=O)c4ccccc4C3=O)[C@H](O)[C@H]2O1` (some centres not stated) as the compound, how does the composite z-score read?
**A.** 0.169

**Q.** With `CCOC(=O)NN=C1C[C@@H](O)[C@@H](O)[C@@H]2[C@@H]3C(=O)N(CC)C(=O)[C@@H]3CC[C@H]12` as the compound, how does the composite z-score read?
**A.** 0.007

**Q.** With `CC(=O)OC[C@H]1O[C@@H](ON=C(C)CCC(=O)OC[C@H]2O[C@H](C#Cc3ccccc3)C=C[C@@H]2Oc2ccc(C)cc2)[C@H](OC(C)=O)[C@@H](OC(C)=O)[C@@H]1OC(C)=O` as the compound, how does the composite z-score read?
**A.** 0.31

**Q.** With `Cc1cc2c(nc1C)CCCCN2CC(O)CN1CCCc2nc(-c3ccc(Br)cc3)ccc21` (configuration not stated) as the compound, how does the composite z-score read?
**A.** 0.5

**Q.** With `CCOC(=O)CCN1C(=O)[C@H]2[C@H]3[C@H](O)[C@H](O)CC(=NOCC=C(C)CCC=C(C)C)[C@@H]3CC[C@H]2C1=O` as the compound, how does the composite z-score read?
**A.** 0.42

**Q.** With `CC(=O)OC[C@H]1O[C@@H](ON=C(C)CCN2CCCCc3nc(C)c(C)cc32)[C@H](OC(C)=O)[C@@H](OC(C)=O)[C@@H]1OC(C)=O` as the compound, how does the composite z-score read?
**A.** 0.551

**Q.** For `CC(=O)OC[C@H]1O[C@H](CCON=C(C)C)C=C[C@@H]1OC(C)=O`, which composite z-score is on record?
**A.** 0.36

**Q.** Which composite z-score does the source give for `CCCNC(=O)OC[C@H]1O[C@H](CCON=C[C@@H](NS(=O)(=O)c2ccc(C)cc2)[C@H](C)C=CCC(=O)OC)C=C[C@@H]1Oc1ccc(OC)cc1` here?
**A.** 0.118

**Q.** With `CCCC[C@H]1CN2[C@@H](CC[C@@H](C)[C@@H]2c2ccc(Br)cc2)C(=O)O1` as the compound, how does the composite z-score read?
**A.** 0.253

**Q.** For `CCC1=NOC(CCC2CC(OC(=O)NCc3cccc4c3OCO4)CC3(CCCC(COC(=O)NCCc4ccc(Cl)cc4)O3)O2)C1` (configuration not stated), which composite z-score is on record?
**A.** -0.0353
